Results as given in PubChem BioAssay (NCATS).
Records with an inconclusive call do not appear. Calls of active or inactive are those of the source. Calls come from the whole dose curve; as a rule, active = well fitted cell-killing curve with a large enough effect; inconclusive = small, poorly fitted or top-dose-only effect, or effect the other way; inactive = flat fitted curve, though single readings scatter.

Assay: qHTS for Inhibitors of ATXN expression: Validation of Cytotoxic Assay (AID 588349)
Conditions: cytotoxicity counter-screen for ATXN expression inhibitors, cell viability; series mostly up to 57.1 µM
Excerpt: Spinocerebellar ataxia type 2 (SCA2) is a multisystem neurodegenerative disease caused by a dominantly-acting mutation leading to expansion of a polyQ domain in the ataxin-2 protein (ATXN2). SCA2 patients develop progressive ataxia and later lose function in other neuronal systems. Prominent parkinsonian signs develop in some patients. Similar to many neurodegenerative disorders, no symptomatic or disease-modifying treatments are known.
The primary objective of project is to identify compounds inhibiting ATXN2 expression and to test them for efficacy in SCA2 mouse models. To this end, in a collaboration between Dr. Daniel Scoles and scientists at NCGC, a cell-based assay adapted to high-throughput screening has been developed to screen the NIH Molecular Libraries Small Molecule Repository (MLSMR). Confirmed qHTS active compounds will be tested for toxicity against the human neuron-like SH-SY5Y cell line. This line is the parental cell type used to generate the transgenic line used in the primary assay, and so should provide an isogenic control to test the inherent toxicity of qHTS actives.
NIH Chemical Genomics Center [NCGC]
NIH Molecular Libraries Probe Centers Network [MLPCN]
Assay Submitter (PI): Stefan Pulst and Daniel Scoles, University of Utah
HEK293 cultured cells will be dosed with titrated compounds and incubated for 72 hr at 37 degrees C. Toxicity will be assessed using the CellTiter Glo kit (Promega), which uses intracellular ATP concentration as a viability marker.

Structure (SMILES)	outcome
Oc1ccc2ccccc2c1SSc1c(O)ccc2ccccc12	inactive
O=c1cc(N2CCOCC2)oc2c(-c3ccccc3)cccc12	inactive
COc1ccccc1N1CCN(CCN(C(=O)C2CCCCC2)c2ccccn2)CC1	inactive
O=c1c(O)c(-c2ccc(O)cc2O)oc2cc(O)cc(O)c12	inactive
Cc1cc(O)c2c(c1)C(=O)c1cc(O)cc(O)c1C2=O	inactive
Nc1ccn([C@@H]2O[C@H](CO)[C@@H](O)C2O)c(=O)n1 (stereo partly specified)	inactive
O=C(O)c1cccnc1Nc1cccc(C(F)(F)F)c1	inactive
O=C1c2c(O)cc(O)cc2OC(c2ccc(O)c(O)c2)C1O (stereo unspecified)	inactive
Oc1ccc(-c2nc(-c3ccc(F)cc3)c(-c3ccncc3)[nH]2)cc1	inactive
OC(CN1CCN(c2cccc(Cl)c2)CC1)C(c1ccccc1)c1ccccc1 (stereo unspecified)	inactive
O=C1NC(=O)C(c2ccccc2[N+](=O)[O-])=C1Nc1ccc(O)c(Cl)c1	inactive
COc1ccc2cc([C@H](C)C(=O)O)ccc2c1	inactive
COc1cc2nc(N3CCN(C(=O)C4CCCO4)CC3)nc(N)c2cc1OC (stereo unspecified)	inactive
NCCCCNCCCN	inactive
NNc1nncc2ccccc12	inactive
Cc1cccc(C#Cc2ccccc2)n1	inactive
CC1(C)NC(=O)N(c2ccc([N+](=O)[O-])c(C(F)(F)F)c2)C1=O	inactive
CNC[C@H](O)c1ccc(O)c(O)c1	inactive
Cc1c(OCC(F)(F)F)ccnc1CS(=O)c1nc2ccccc2[nH]1 (stereo unspecified)	inactive
CCOC(=O)C(C)Oc1cccc2c(=O)n(CC(=O)Nc3ccc4c(c3)OCCO4)ccc12 (stereo unspecified)	inactive
O=c1ccc2ccc(O)c(O)c2o1	inactive
O=C(CCc1ccc(O)cc1)c1c(O)cc(O)cc1O	inactive
O=C(c1ccccc1)c1ccc2n1CCC2C(=O)O (stereo unspecified)	inactive
CN(C)CCCC1(c2ccc(F)cc2)OCc2cc(C#N)ccc21 (stereo unspecified)	inactive
COc1cc2c(cc1OC)C1CC(=O)C(CC(C)C)CN1CC2 (stereo unspecified)	inactive
C[C@@H](N)C1CCC(C(=O)Nc2ccncc2)CC1 (stereo partly specified)	inactive
